# Measurements as given in PubChem BioAssay (Tox21).
# Where “and” joins values, the source holds several entries; their conditions need not be identical. Identical values can stand only once. The source holds several records for some structures; these can differ, active in one and inactive in another. Calls of active or inactive are those of the source. Where a call stands in place of a potency, no number is given. Unless noted, calls come from the whole dose curve; as a rule, active = well fitted curve in the direction sought with a large enough effect in the repeat runs; inconclusive = weak or mixed curves; inactive = no such curve, though single readings can be large; an effect the other way counts as inactive or inconclusive.
# Tests used:
# [1] = qHTS assay for identifying genotoxic compounds that show differential cytotoxicity against isogenic chicken DT40 cell lines with known DNA damage response pathways - wild type cell line (AID 743012); note: nearly all actives have a fitted effect of over 60% in size; note: potency is the fitted concentration of half-maximal effect
# Outline: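 Cells (DT40 wild type, 300/well) are treated with DMSO-dissolved compounds after a ~0.5 h pre-incubation and kept 40 h at 37 C/5% CO2. Viability is then measured by CellTiter-Glo luminescence following 30 min at room temperature.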
# [2] = qHTS assay for identifying genotoxic compounds that show differential cytotoxicity against isogenic chicken DT40 cell lines with known DNA damage response pathways - Rev3 mutant cell line (AID 743014); note: nearly all actives have a fitted effect of over 55% in size; note: potency is the fitted concentration of half-maximal effect
# [3] = qHTS assay for identifying genotoxic compounds that show differential cytotoxicity against isogenic chicken DT40 cell lines with known DNA damage response pathways - Rad54/Ku70 mutant cell line (AID 743015); note: nearly all actives have a fitted effect of over 60% in size; note: potency is the fitted concentration of half-maximal effect
# [4] = qHTS assay to identify small molecule antagonists of the androgen receptor (AR) signaling pathway - cell viability counter screen (AID 743033; note: nearly all actives have a fitted effect of over 45% in size; note: potency is the fitted concentration of half-maximal effect)
# [5] = qHTS assay to identify small molecule antagonists of the androgen receptor (AR) signaling pathway using the MDA cell line - cell viability counter screen (AID 743041; note: nearly all actives have a fitted effect of over 45% in size; note: potency is the fitted concentration of half-maximal effect)
# Outline: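 Same-well cytotoxicity was assessed by CellTiter-Fluor in MDA-kb2 AR-luc cells after 16 h of compound treatment under R1881 agonism.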
# [6] = qHTS assay to identify small molecule antagonists of the thyroid receptor (TR) signaling pathway - cell viability counter screen (AID 743064); note: nearly all actives have a fitted effect of over 50% in size; note: potency is the fitted concentration of half-maximal effect
# Outline: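 Compounds were tested on GH3.TRE-Luc cells in the presence of T3 at 1 nM final. Following 23.5 h at 37 °C, cell viability was quantified by CellTiter-Fluor.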
# [7] = qHTS assay to identify small molecule antagonists of the thyroid receptor (TR) signaling pathway (AID 743065); note: nearly all actives have a fitted effect of over 55% in size; note: potency is the fitted concentration of half-maximal effect
# Outline: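 GH3.TRE-Luc rat pituitary cells (two TREs driving luciferase) were dosed with compound, then stimulated with 1 nM T3 (final) for 23.5 h at 37 C. ONE-Glo luminescence was the read-out, with CellTiter-Fluor fluorescence as the cytotoxicity counter-screen.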
# [8] = tested on: thyroid hormone receptor (rat, GH3 cells); assay: qHTS assay to identify small molecule agonists of the thyroid receptor (TR) signaling pathway (AID 743066; calls by dose curve)
# [9] = qHTS assay to identify small molecule antagonists of the estrogen receptor alpha (ER-alpha) signaling pathway - cell viability counter screen (AID 743074; calls by dose curve;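 note: HEK293 cells carrying ER-alpha-UAS-bla reporter stimulated with 17beta-estradiol; nearly all actives have a fitted effect of over 45% in size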; note: potency is the fitted concentration of half-maximal effect)
# [10] = qHTS assay to identify small molecule antagonists of the estrogen receptor alpha (ER-alpha) signaling pathway using the BG1 cell line - cell viability counter screen (AID 743081);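 note: compound given together with 17beta-estradiol as the ER stimulus; nearly all actives have a fitted effect of over 45% in size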; note: potency is the fitted concentration of half-maximal effect
# [11] = biological target: Aromatase (Homo sapiens) (UniProt P11511); assay: qHTS assay to identify aromatase inhibitors (AID 743083); note: nearly all actives have a fitted effect of over 55% in size; note: potency is the fitted concentration of half-maximal effect
# [12] = biological target: Androgen receptor (Homo sapiens) (UniProt P10275); assay: qHTS assay to identify small molecule antagonists of the androgen receptor (AR) signaling pathway (AID 743035; active = well fitted inhibition curve with a large enough effect in the signal ratio in the repeat runs, not every such curve was filed as active; inconclusive = weak or mixed curves, or effect the other way; inactive = no such curve, though single readings can be large or run the other way; the % refers to the signal ratio; note: potency is the fitted concentration of half-maximal effect)
# Outline: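 Antagonism is scored as loss of R1881-driven beta-lactamase reporter expression in HEK293 cells carrying the reporter under a UAS element, after 16 h co-treatment at 37C and a 2 h room-temperature FRET substrate read.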
# [13] = biological target: Androgen receptor (Homo sapiens) (UniProt P10275); assay: qHTS assay to identify small molecule agonists of the androgen receptor (AR) signaling pathway (AID 743036; active = well fitted activation curve with a large enough effect in the signal ratio in the repeat runs, with a control signal flat, not every such curve was filed as active; inconclusive = weak or mixed curves, or effect the other way; inactive = no such curve, though single readings can be large or run the other way; the % refers to the signal ratio)
# Outline: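 Beta-lactamase under UAS control, stably integrated in HEK293 GripTite cells, reports receptor activation. After 16 h compound treatment, cells received FRET substrate for 2 h at room temperature before fluorescence reading.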
# [14] = biological target: Androgen receptor (Homo sapiens) (UniProt P10275); assay: qHTS assay to identify small molecule agonists of the androgen receptor (AR) signaling pathway using the MDA cell line (AID 743040; note: nearly all actives have a fitted effect of over 20% in size)
# Outline: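 Human breast carcinoma MDA-kb2 reporter cells (MMTV-luc, AR/GR elements) were treated for 16 h at 37C in 0% CO2 following a 5 h settling period. Signal was quantified by ONE-Glo luminescence.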
# [15] = biological target: Androgen receptor (Homo sapiens) (UniProt P10275); assay: qHTS assay to identify small molecule antagonists of the androgen receptor (AR) signaling pathway using the MDA cell line (AID 743042; note: potency is the fitted concentration of half-maximal effect; nearly all actives have a fitted effect of over 55% in size)
# Outline: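 MDA-kb2 breast carcinoma cells carrying MMTV-luciferase (AR/GR responsive) were co-treated with compounds and the agonist R1881 for 16 h at 37C. Inhibition read as ONE-Glo luminescence; CellTiter-Fluor fluorescence measured in parallel for cytotoxicity.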
# [16] = biological target: Estrogen receptor (Homo sapiens) (UniProt P03372); assay: qHTS assay to identify small molecule agonists of the estrogen receptor alpha (ER-alpha) signaling pathway (AID 743075; calls by dose curve;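 note: HEK293 GripTite cells with ER-alpha and UAS-driven beta-lactamase reporter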; note: potency is the fitted concentration of half-maximal effect)
# [17] = biological target: Estrogen receptor (Homo sapiens) (UniProt P03372); assay: qHTS assay to identify small molecule antagonists of the estrogen receptor alpha (ER-alpha) signaling pathway (AID 743069; active = well fitted curve in the direction sought with a large enough effect in the signal ratio in the repeat runs, not every such curve was filed as active; inconclusive = weak or mixed curves, or effect the other way; inactive = no such curve, though single readings can be large or run the other way; the % refers to the signal ratio)
# Outline: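 Reporter cells (ER-alpha-bla, HEK293 background) are conditioned overnight in stripped-serum medium (2% charcoal-stripped FBS). Compound and 17beta-estradiol exposure runs 18 hr at 37C, 5% CO2.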
# [18] = biological target: Estrogen receptor (Homo sapiens) (UniProt P03372); assay: qHTS assay to identify small molecule agonists of the estrogen receptor alpha (ER-alpha) signaling pathway using the BG1 cell line (AID 743079); note: nearly all actives have a fitted effect of over 20% in size
# [19] = qHTS assay to identify small molecule antagonists of the estrogen receptor alpha (ER-alpha) signaling pathway using the BG1 cell line (AID 743080; calls by dose curve;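 note: BG1 cells stimulated with 17beta-estradiol alongside compound; series mostly up to about 70 µM; nearly all actives have a fitted effect of over 25% in size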)
# Outline: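 Luciferase inhibition measured with ONE-Glo after 30 min at RT in BG1Luc4E2 cells given test compounds and 17beta-estradiol for 21.5 h at 37 C; CellTiter-Fluor viability read in the same wells beforehand.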
# Chain of Androgen receptor (Homo sapiens) (P10275 whole entry, looked up): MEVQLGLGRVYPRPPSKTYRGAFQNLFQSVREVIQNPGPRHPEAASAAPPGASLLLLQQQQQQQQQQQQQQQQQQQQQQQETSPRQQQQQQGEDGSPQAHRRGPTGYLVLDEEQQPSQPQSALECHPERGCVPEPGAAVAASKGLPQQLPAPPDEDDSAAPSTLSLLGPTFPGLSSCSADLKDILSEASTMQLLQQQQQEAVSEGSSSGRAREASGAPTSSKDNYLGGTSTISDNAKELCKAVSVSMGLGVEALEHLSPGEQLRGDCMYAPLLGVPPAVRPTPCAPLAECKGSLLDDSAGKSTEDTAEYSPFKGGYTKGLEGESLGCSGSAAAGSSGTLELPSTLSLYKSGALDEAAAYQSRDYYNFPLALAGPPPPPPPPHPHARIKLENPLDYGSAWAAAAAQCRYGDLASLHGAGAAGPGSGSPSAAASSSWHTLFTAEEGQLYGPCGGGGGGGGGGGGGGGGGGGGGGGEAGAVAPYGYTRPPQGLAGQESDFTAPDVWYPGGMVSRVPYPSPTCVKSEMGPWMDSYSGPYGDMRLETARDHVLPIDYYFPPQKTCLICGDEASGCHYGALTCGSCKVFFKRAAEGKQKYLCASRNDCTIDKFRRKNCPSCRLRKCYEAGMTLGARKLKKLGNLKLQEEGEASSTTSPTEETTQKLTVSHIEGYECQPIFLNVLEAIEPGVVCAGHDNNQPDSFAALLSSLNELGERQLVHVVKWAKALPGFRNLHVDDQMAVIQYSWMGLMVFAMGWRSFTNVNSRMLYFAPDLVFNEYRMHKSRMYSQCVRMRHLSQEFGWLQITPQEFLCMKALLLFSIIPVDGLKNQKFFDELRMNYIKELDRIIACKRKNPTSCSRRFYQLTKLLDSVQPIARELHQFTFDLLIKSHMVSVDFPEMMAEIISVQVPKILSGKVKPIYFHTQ
# Chain of Aromatase (Homo sapiens) (P11511 whole entry, looked up): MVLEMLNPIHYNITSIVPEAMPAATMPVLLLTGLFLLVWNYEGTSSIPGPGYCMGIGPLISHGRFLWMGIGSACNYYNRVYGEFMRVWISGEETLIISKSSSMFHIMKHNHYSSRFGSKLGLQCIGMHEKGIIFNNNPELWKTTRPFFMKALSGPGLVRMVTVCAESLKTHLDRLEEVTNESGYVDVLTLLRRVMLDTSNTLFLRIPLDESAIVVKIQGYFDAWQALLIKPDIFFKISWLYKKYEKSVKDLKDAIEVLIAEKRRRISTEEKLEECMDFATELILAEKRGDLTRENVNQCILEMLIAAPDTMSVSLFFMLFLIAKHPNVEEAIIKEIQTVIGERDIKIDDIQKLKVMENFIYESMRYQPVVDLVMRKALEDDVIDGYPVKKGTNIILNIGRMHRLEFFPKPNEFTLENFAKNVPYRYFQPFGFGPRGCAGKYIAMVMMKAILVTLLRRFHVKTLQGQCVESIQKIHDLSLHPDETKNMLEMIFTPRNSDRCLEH
# Chain of Estrogen receptor (Homo sapiens) (P03372 whole entry, looked up): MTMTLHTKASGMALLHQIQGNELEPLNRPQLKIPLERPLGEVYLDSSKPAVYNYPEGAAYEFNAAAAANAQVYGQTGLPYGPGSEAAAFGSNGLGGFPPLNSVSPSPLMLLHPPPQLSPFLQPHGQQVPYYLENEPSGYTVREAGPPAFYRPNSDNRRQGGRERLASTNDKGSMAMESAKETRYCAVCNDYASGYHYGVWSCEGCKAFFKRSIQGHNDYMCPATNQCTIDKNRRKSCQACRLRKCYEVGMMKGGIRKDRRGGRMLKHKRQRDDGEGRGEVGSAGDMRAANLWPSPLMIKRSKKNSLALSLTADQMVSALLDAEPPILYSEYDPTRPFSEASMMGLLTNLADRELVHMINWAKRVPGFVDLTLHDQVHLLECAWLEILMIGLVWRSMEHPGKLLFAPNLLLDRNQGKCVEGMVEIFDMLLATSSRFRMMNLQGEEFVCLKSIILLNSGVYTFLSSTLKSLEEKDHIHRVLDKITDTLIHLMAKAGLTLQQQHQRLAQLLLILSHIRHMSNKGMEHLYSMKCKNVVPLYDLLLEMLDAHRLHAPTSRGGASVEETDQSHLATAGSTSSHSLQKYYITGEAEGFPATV
SMILES,Potency [1],Potency [2],Potency [3],Potency [4],Potency [5],Potency [6],Potency [7],outcome [8],Potency [9],Potency [10],Potency [11],Potency [12],Potency [13],Potency [14],Potency [15],Potency [16],Potency [17],Potency [18],Potency [19]
ClC(Cl)=C(Cl)Cl,inactive,inactive,inactive,inactive,inactive,inactive,inactive,inactive,inactive,inactive,inactive,–,–,–,–,–,–,–,–
O=C(CCl)Nc1ccccc1,10.9 µM (active),10.9 µM (active),5.45 µM (active),–,54.5 µM (active),24.3 µM (active),24.3 µM (active),–,–,–,43.3 µM (active),15.5 µM (active),inactive,inactive,27.3 µM (active),inactive,–,–,–
Cc1cc(C)c(C2=C(OC(=O)CC(C)(C)C)C3(CCCC3)OC2=O)c(C)c1,inactive,inactive,–,inactive,inactive,inactive,inactive,inactive,inactive,inactive,inactive,–,–,–,–,inactive,inactive,inactive,inactive
Oc1cc(Cl)c(Cl)c(Cl)c1,inactive,inactive,inactive,32.9 µM (active),inactive,–,–,–,–,inactive,–,–,–,inactive,–,41.4 µM [activator] (active),–,–,inactive
N#C/C=C/C#N,inactive,inactive,inactive,inactive,inactive,64 µM (active),32.1 µM (active),inactive,inactive,inactive,28.6 µM (active),–,–,–,–,45.7 µM [inconclusive] (active),–,inactive,–
O=[N+]([O-])c1cc(C(F)(F)F)c(Cl)c([N+](=O)[O-])c1Cl,0.386 µM (active),0.486 µM (active),0.386 µM (active),21.9 µM (active),54.5 µM (active),0.611 µM (active),0.386 µM (active),–,54.9 µM (active),61.1 µM (active),1.22 µM (active),–,–,–,–,–,–,–,–
C[C@]12CC[C@H]3[C@@H](CCC4=CC(=O)CC[C@@]43C)[C@@H]1CC[C@@H]2O,54.1 µM (active),30.4 µM (active),–,inactive,inactive,inactive,30.4 µM (active),inactive,inactive,inactive,inactive,–,–,–,–,–,–,–,inactive
ClC(Cl)=C(c1ccc(Cl)cc1)c1ccc(Cl)cc1,inactive,inactive,inactive,inactive,inactive,62.6 µM (active) and 30.6 µM (active),55.8 µM (active) and 30.6 µM (active),inactive,inactive,inactive,inactive,–,–,–,–,inactive,inactive,–,inactive
CC(C)CC(C)Nc1ccc(Nc2ccccc2)cc1 (stereo not drawn),26.8 µM (active),16.9 µM (active),15.1 µM (active),21.5 µM (active),–,42.5 µM (active),30.1 µM (active),inactive,48.2 µM (active),53.5 µM (active),53.5 µM (active),–,–,–,–,inactive,–,–,–
Oc1ccc2ccc3cccc4ccc1c2c34,30.6 µM (active),48.6 µM (active),30.6 µM (active),inactive,inactive,–,–,–,inactive,inactive,–,–,–,–,–,–,–,–,–
C1CCC2CCCCC2C1 (stereo not drawn),inactive,inactive,–,inactive,inactive,inactive,inactive,inactive,inactive,inactive,inactive,–,–,–,–,inactive,–,inactive,inactive
Clc1ccc(C(c2ccccc2Cl)C(Cl)(Cl)Cl)cc1 (stereo not drawn),45.1 µM (active),45.1 µM (active),–,inactive,inactive,27.5 µM (active) and 40.2 µM (active),27.5 µM (active) and 40.2 µM (active),inactive,inactive,inactive,inactive,–,–,–,–,–,inactive,–,inactive
[Cd+2].[Cl-].[Cl-],19.5 µM (active) and 24.3 µM (active),13.8 µM (active) and 27.3 µM (active),13.8 µM (active) and 24.3 µM (active),24.8 µM (active),inactive,24.5 µM (active) and 30.6 µM (active),27.5 µM (active) and 38.6 µM (active),inactive,–,–,54.9 µM (active) and inactive,–,–,–,–,–,–,–,–
CCCCCCCCCCCCBr,27.3 µM (active),13.7 µM (active),30.6 µM (active),–,–,inactive,–,inactive,–,inactive,–,–,–,–,–,inactive,–,inactive,inactive
OC(c1ccc(Cl)cc1)(c1ccc(Cl)cc1)C(Cl)(Cl)Cl,61.1 µM (active),48.6 µM (active),48.6 µM (active),–,inactive,–,–,inactive,inactive,inactive,61.1 µM (active),–,–,–,–,–,–,–,–
